Only some compounds are listed: those with a hit (about 1.6% of all), similar ones and a draw of the others.
PABP FP inh – PABP-poly(A) binding inhibition | P11940 | PABP-poly(A) RNA binding, fluorescence polarization | inhibition, % at 35 µM | hit rate 1% among 290,000;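 further: calls also rest on retests at 20 µM and on dose response follow-up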
eIF4E 4G PPI – eIF4E/eIF4G interaction inhibition in translation initiation; P63073+Q04637; TR-FRET eIF4E-eIF4GI(517-606) binding, 2 h; inhibition, % at 21.7 µM; hit rate 0.37% among 220,000;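 active means inhibition above about 30%, limit read from the data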
MLLE-PAM2 inh – inhibitors of microRNA-mediated deadenylation, human PABP1 MLLE binding | P11940 | GST-MLLE / FITC-PAM2 fluorescence polarization | inhibition, % at 20 µM | hit rate 0.36% among 360,000; in the data active means inhibition above about 35%, passing the limit was not always enough
PERK inhibitor – human PERK inhibition, primary cell-based screen; CHO PERK-DD fusion, SEAP luminescence translation reporter; hit rate 0.17% among 220,000; inhibition, % at 5.6 µM; Q9NZJ5;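 active means inhibition above the mean inhibition of all tested compounds plus 3 SD, set separately per screening campaign, cut at about 2.9% in these data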;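 further: PERK kinase domain activated by AP20187 dimerizer at 100 nM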
eIF4H FP inh – inhibitors of RNA binding by human eIF4H; AID 2012; eIF4H fluorescence polarization binding assay; inhibition, % at 35 µM; hit rate 0.94% among 290,000;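 further: calls also rest on retests at 20 µM and on dose response follow-up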
Of the large screens only hits and unclear results are named; the others gave an inactive call; [ ] = remark or other dose. Unless noted, how the calls were made is not given here.

CCN(CC)C(=O)c1c(-c2ccccc2)oc2ccc(OC)cc12	none
Cc1c(NC(=O)c2cc(CC(C)C)on2)c(=O)n(-c2ccccc2)n1C	eIF4E 4G PPI 33.8[fluorescence artefact?]
Cc1cnc(C(=O)OC(C(=O)c2ccccc2)c2ccccc2)cn1 (stereo unspecified)	none (no result: PABP FP inh, eIF4E 4G PPI, PERK inhibitor, eIF4H FP inh)
O=C(NC1CC1)C1=C[C@@H](C2CC2)C[C@@H](OCc2ccc(CO)cc2)O1	eIF4E 4G PPI 33.7 (no result: PERK inhibitor)
CCN(CC)C(=O)COC(=O)c1cc(-c2ccc(OC)cc2)nc2ccccc12	none
Cc1c(O)ccc2c3c(c(=O)oc12)CCCC3	PERK inhibitor 3.7
COc1ccc(OCc2nn3c(-c4ccco4)nnc3s2)cc1	none
COc1ccc(NC(=O)c2ccc(Cc3ccc(C)cc3)o2)cc1	none
COC(=O)C1=C(C)NC(=O)/C1=C\N(C)C	PABP FP inh active, MLLE-PAM2 inh 43, eIF4H FP inh 79
C=CCSC1=C(C#N)C(c2ccccc2OCC)C(C#N)C(=O)N1 (stereo unspecified)	MLLE-PAM2 inh 41
CC(C)NC(=O)c1sc2nc3c(c(-c4cccs4)c2c1N)CN(C)CC3	none
CCNS(=O)(=O)c1ccc(C)c(-n2cnnn2)c1C	none
Cc1ccc2nc(N3C(=O)C(O)=C(C(=O)c4ccco4)C3c3ccc(C)o3)sc2c1 (stereo unspecified)	none (no result: eIF4E 4G PPI, PERK inhibitor)
NC(N)=NCc1cccc(I)c1	none (no result: PABP FP inh, eIF4E 4G PPI, PERK inhibitor, eIF4H FP inh)
CCOC(=O)c1ccc2c(c1)n(CC)c(C)[n+]2CC	none
CSCCC(NC(N)=O)C(=O)Nc1cccc(C#N)c1 (stereo unspecified)	eIF4H FP inh 53
CCC(=O)OC1(C)C(=O)C2=COC(c3ccc(OC)cc3)=CC2=C(Br)C1=O (stereo unspecified)	PABP FP inh inconclusive, eIF4H FP inh inconclusive (no result: PERK inhibitor)
Cc1cccc(NC(=O)c2sc3nc4c(c(-c5cccs5)c3c2N)CN(C)CC4)c1	PABP FP inh 68.5, eIF4H FP inh 110.1
COc1ccc(OC)c(C2=C/C(=C/c3ccccn3)C(=O)O2)c1	eIF4H FP inh 91
COc1ccc(NC(=S)NC(=O)c2ccccc2)cn1	MLLE-PAM2 inh 42 (no result: eIF4E 4G PPI, PERK inhibitor)
CCN1CSC(=S)N(Cc2ccc(OC)cc2)C1	MLLE-PAM2 inh 40
Cc1ccc(C(=O)NNC(=O)Cc2cccs2)cc1	none
COc1cc(OC)c2c(c1)O/C(=C\c1ccccc1)C2=O	none (no result: PABP FP inh, eIF4E 4G PPI, PERK inhibitor, eIF4H FP inh)
C=CCSc1nnc2c(n1)OC(c1c(C)[nH]n(-c3ccccc3)c1=O)Nc1ccccc1-2 (stereo unspecified)	PABP FP inh 84.9, eIF4H FP inh inconclusive
CCC(C)c1ccc(NC(=O)COc2c(F)c(F)c(C(F)(F)F)c(F)c2F)cc1 (stereo unspecified)	PABP FP inh 117, eIF4H FP inh active
O=C(NC1CCCCCCC1)C1CCN(S(=O)(=O)N2CCCC2)CC1	eIF4E 4G PPI 58.4
CCN(CC)CCCN1C(=O)C(=O)/C(=C(/O)c2ccc3c(c2)OCO3)C1c1ccccn1 (stereo unspecified)	none (no result: PABP FP inh, eIF4E 4G PPI, MLLE-PAM2 inh, eIF4H FP inh)
Oc1ccccc1N=Cc1ccc[nH]1	PABP FP inh 81, eIF4H FP inh 49
CCCn1c(SCCN2CCOCC2)nc2c1c(=O)n(C)c(=O)n2C	none (no result: eIF4E 4G PPI, PERK inhibitor)
O=C(CSc1nccc2ccccc12)N1CCN(c2ccccn2)CC1	none
CCc1cc2c(=O)nc3n(c2s1)Cc1ccccc1/C3=C(/O)c1cccc([N+](=O)[O-])c1	PABP FP inh 69, eIF4H FP inh 52
CCCOc1cccc(-c2nn(-c3ccccc3)cc2/C=C(\C#N)C(=O)NCCCn2ccnc2)c1	PABP FP inh 50, eIF4H FP inh inconclusive
CCn1c(/C=C/c2cc[n+](C)cc2)nc2ccccc21	PABP FP inh 100 (no result: eIF4E 4G PPI, PERK inhibitor)
CCOC(=O)N1CC=C2C(C#N)=C(N)C(C#N)(C#N)[C@H](c3cccs3)C2C1 (stereo partly specified)	eIF4H FP inh inconclusive
COc1ccc(/C=C/c2nnc(NC(=O)C(C)(C)C)s2)cc1	none
CCOC(=O)/C=C1\SCC(=O)N1CC(O)CN1C(=O)CS/C1=C\C(=O)OCC	PABP FP inh 75, eIF4H FP inh inconclusive
CNC(=S)Nc1sc2c(c1C(=O)OC)CCC2	PABP FP inh active, eIF4H FP inh inconclusive
O=C(COC(=O)Cn1cnc2ccccc2c1=O)NCCC1=CCCCC1	none
CCOC(=O)c1c2ccc(OCC(=O)NN)cc2n2ccccc12	MLLE-PAM2 inh 58.0
CC[n+]1c(C)n(-c2ccccc2)c2ccc(C(=O)OC)cc21	PABP FP inh 69
COC(=O)c1c(NC(C)=O)sc2c1CCCC2	none
Cc1ccc(C)c(NC(=S)NC(=O)c2cncc(Br)c2)c1	MLLE-PAM2 inh 40 (no result: PABP FP inh, eIF4E 4G PPI, PERK inhibitor, eIF4H FP inh)
CCOC(=O)/C(C#N)=C\c1ccc(N2CCN(C)CC2)cc1	none
CC1=NN(c2ccccc2)C(=O)/C1=C\C=C\c1ccccc1	none
O=S(=O)(c1ccccc1)N1CCC(O)(CSc2ccc(F)cc2)CC1	none
CCSC1C(=O)N(C)C(SCC)C(=O)N1C (stereo unspecified)	none (no result: PABP FP inh, eIF4E 4G PPI, PERK inhibitor, eIF4H FP inh)
Cc1c(Cl)cccc1-c1ccc(/C=N/n2cnnc2)o1	none
CCNC(=S)NC(=NCc1cccnc1)Nc1nc(C)cc(C)n1	MLLE-PAM2 inh 64.7 (no result: eIF4E 4G PPI, PERK inhibitor)
COc1ccc(C2=Nn3c(nnc3-c3ccccc3Cl)SC2)cc1OC1CCCC1	none (no result: PABP FP inh, eIF4E 4G PPI, PERK inhibitor, eIF4H FP inh)
COC(=O)c1c(NC(=S)Nc2ccc(C(=O)N3CCOCC3)cc2)sc2c1CCC2	PERK inhibitor 3.0
Cc1cccc(S(=O)(=O)C(C#N)c2nc3ccccc3nc2N2CCCC2)c1 (stereo unspecified)	PABP FP inh 122, eIF4H FP inh 122
Cc1cc(C(=O)OCC(=O)N2CC(=O)Nc3ccccc32)c(C)n1-c1ccccc1	PABP FP inh 68, eIF4H FP inh 3.7
CC(C)[C@@H]1CC[C@@H](C)c2c(-c3ccccc3)n[nH]c21	none
Cc1ccc(OCC(=O)N2CCC(Cc3ccccc3)CC2)c([N+](=O)[O-])n1	none (no result: PABP FP inh, eIF4E 4G PPI, PERK inhibitor, eIF4H FP inh)
Cc1ccc(C(=O)N/C(=C/c2ccco2)C(=O)N2CCCCC2)cc1	none (no result: eIF4E 4G PPI, PERK inhibitor)
c1coc(-c2nn3c(-c4ccco4)nnc3s2)c1	PABP FP inh 91, eIF4H FP inh 95
COc1ccccc1NC(=O)N1CCc2[nH]c3ccc(F)cc3c2C1	PABP FP inh 86, eIF4H FP inh 102
COc1ccccc1-c1nn2c(-c3ccccc3Cl)nnc2s1	none (no result: eIF4E 4G PPI, MLLE-PAM2 inh, PERK inhibitor)
Clc1ccc(OCc2nn3c(-c4ccco4)nnc3s2)cc1	none
Cc1cccc(OC2CCN(Cc3nc(CC4CC4)no3)CC2)c1	PERK inhibitor 3.0
COc1cccc(NC(=S)NCc2ccc3c(c2)cc(C)n3C)c1	none
O=C(O)c1cc(S(=O)(=O)O)cc(Nc2c3ccccc3nc3ccccc23)c1O	PABP FP inh 41, eIF4H FP inh 98 (no result: eIF4E 4G PPI, PERK inhibitor)
CCOc1ccc(Nc2cc(Nc3ccccc3OCC)nc(C=C(C#N)C#N)n2)cc1	PABP FP inh 56.2

Compound activity deposited in PubChem BioAssay by several laboratories.
